aSyn UTR inh: MLPCN primary screen, SNCA 5' untranslated region; alpha-synuclein 5'UTR reporter, inhibitor activity; inhibition, % (tested at 7.5 µM); hit rate 0.82% among 300,000; AID 1813, 2009; in the data active = inhibition above about 60%;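 note: H4 neuroglioblastoma cells stably carrying SNCA 5'UTR luciferase fusion; 0% = DMSO wells and 100% = positive control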
SKKanGAS inh: S. pyogenes SKKanGAS growth inhibitors in kanamycin, primary screen, streptokinase expression inhibitor project, SKKanGAS strain, BacTiter-Glo luminescence; inhibition, % at 7.5 µM; hit rate 1.3% among 300,000; 6 h;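 active = mean replicate score, as percent of positive control median, at least 50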;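 note: strain carries kanamycin resistance gene driven by streptokinase promoter and grows in 40 µg/ml kanamycin; loss of luminescence reflects streptokinase promoter inhibition or plain growth inhibition; 0% = median of DMSO wells and 100% = positive control at its reference dose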
IEC-6 cytotox: cytotoxicity in IEC-6 intestinal epithelial cells, primary screen, cytotoxicity control for KLF5 inhibitor project, cell-based, luminescence | IEC-6 cytotoxicity, luminescence viability | AID 1825, 2009 | inhibition, % at 5 µM | hit rate 0.78% among 290,000; in the data active = inhibition above about 22%;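 note: 0% = plate median of test compound wells and 100% = cytotoxic reference compound wells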
KLF5 inhibitor: KLF5 expression inhibitors, primary screen, DLD-1 cells, luminescence | DLD-1 KLF5 promoter-luciferase reporter | inhibition, % at 5 µM | hit rate 0.23% among 290,000;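 active = inhibition above a per-plate limit of that plate's mean compound inhibition plus 3 SD, cut at about 60% in these data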;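 note: 0% = DMSO wells and 100% = LY294002 at 200 µM; higher means less KLF5 promoter-driven luciferase light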
CSC inhib: cancer stem cell viability inhibitors, primary screen, luminescence; cancer stem cell-like cells viability; inhibition, % at 7.5 µM; hit rate 1.1% among 300,000; in the data active = inhibition above about 75%; tested in HMLE shEcad cells
Active calls of the source: *; ? = inconclusive; . = no result given; ! = not active in a repeat. Hits are enriched below; roughly 3% of the tested compounds scored in any of these assays.

SMILES	aSyn UTR inh	SKKanGAS inh	IEC-6 cytotox	KLF5 inhibitor	CSC inhib
Cc1ccc2nc(NC(=O)c3ccccc3F)sc2c1	-7	0	1	-56	15
C[C@H](CO)N1C[C@H](C)[C@H](CN(C)S(=O)(=O)c2cn(C)cn2)Oc2ccc(NC(=O)Nc3ccc(C(F)(F)F)cc3)cc2CC1=O	.	.	.	.	50
CCSc1nnc(NC(=O)c2ccccn2)s1	67*	68*	47*	-155	2
O=S(=O)(c1ccc(F)cc1)c1nc(-c2ccccc2)oc1N1CCOCC1	10	54*	-4	-20	0
Cc1cc(C(=O)CN2C(=O)C(=O)N(Cc3ccccc3)C2=O)c(C)n1-c1ccccc1F	12	4	-1	11	60
O=S(=O)(c1ccc(NC(=S)NCc2cccnc2)cc1)N1CCCCC1	86*	1	4	14	139*
O=C(Nc1cc(S(=O)(=O)Nc2ccc(Cl)cc2)ccc1N1CCCCC1)c1ccc(F)cc1Cl	24	34	-3	-10	77*
COCCN1C(=O)N[C@@H](c2cccs2)C(C(C)=O)=C1C	15	1	.	.	-3
Cc1onc(-c2c(Cl)cccc2Cl)c1C(=O)NNc1ccccc1	-6	-6	-3	8	91*
COc1cc(OC)c(C=O)c(OC(=O)N2CCOCC2)c1	7	-1	-1	-28	128*
O=C(OCC(=O)N1CCc2ccccc21)[C@@H]1CC(O)CN1S(=O)(=O)c1ccccc1[N+](=O)[O-] (stereo not given in full)	.	.	.	.	-16
Cc1ccccc1S(=O)(=O)Cc1ccc(C(=O)N2CC(C)CC(C)C2)o1 (stereo not given)	-8	6	-2	23	8
CCC(NS(=O)(=O)c1ccc(C)cc1)C(=O)N1CCOCCOCCOCCOCC1 (stereo not given)	1	0	0	-3	1
CCOC(=O)c1c(/N=C/C2=C(O)CCCC2=O)sc(C)c1C	1	3	-4	-15	3
COc1ccc(/C=C/C(=O)NC(=S)NNC(=O)c2ccco2)cc1OC	25	84*	-5	-45	9
O=C(O)c1ccc(N/N=C/c2ccc(OC(=O)c3ccccc3Cl)cc2)cc1	?	63*	1	-23	-7
O=C(NC(=S)Nn1cnc2c(cnn2-c2ccccc2)c1=O)c1ccc(Oc2ccccc2)cc1	-28	89*	-13	-7	15
COc1ccc(/C=N/Nc2nncc3ccccc23)cc1	67*	13	-1	-91	28
O=C(NC1(Cc2ccccc2)CCN(CCCc2ccccc2)C1=O)c1ccccc1 (stereo not given)	.	.	.	.	-10
CN(C)c1ccc(/C=C(\C#N)c2ccccc2)cc1	.	.	74*	-17	.
CC(=O)OCCc1c2ccccc2c(CCCN(C)C)c2ccccc12	103*	1	.	.	-6
CC1=Nc2ccccc2/C1=C\c1nc(-c2ccccc2)oc1O	-47	28	4	-18	6
OC1(c2ccc(Cl)cc2)CCN(Cc2cn[nH]c2-c2ccccc2)CC1	70*	-4	14	-6	.
Cc1ccc(OCC(=O)NNC(=S)NC(=O)C(C)(C)C)c(Br)c1	-1	90*	-4	-12	15
Cc1ccc2cc3c(N)c(C(=O)N4CCOCC4)sc3nc2c1	-7	0	5	-28	-2
SMILES	aSyn UTR inh	SKKanGAS inh	IEC-6 cytotox	KLF5 inhibitor	CSC inhib
Cc1ccc(/C=C/C2=NN(Cc3ccc(Cl)c(Cl)c3)C(=O)CC2)cc1	15	54*	-4	-40	-14
O=C(NC(=S)NCc1cccnc1)c1ccc([N+](=O)[O-])cc1	-22	1	0	-5	-5
COc1ccc(C(c2c[nH]c3ccccc23)c2c[nH]c3ccccc23)cc1O	-41	28	4	-10	119*
Cc1ccc(/C=N/NS(=O)(=O)c2ccc([N+](=O)[O-])cc2)o1	22	10	-7	-26	-16
Cn1nc(C(=O)NCc2cccs2)c2ccccc2c1=O	12	-8	-5	-11	-11
CCc1nnc(NS(=O)(=O)c2ccc(NC(=O)c3cccc(OC)c3)cc2)s1	4	-3	-2	-35	-12
CCOC(=O)c1c(CN2CCN(C)CC2)n(C)c2cc(Br)c(OC)cc12	-42	1	-1	-41	42
Cc1cccc(NC(=S)N2CCOCC2)c1C	11	-2	-1	-10	4
CN(C)c1ccc(/C=C/c2c([N+](=O)[O-])c(=O)n(C)c(=O)n2C)cc1	-38	52*	2	4	.
O=C(c1ccc(-c2ccccc2)cc1)c1ccccc1C(=O)N1CCOCC1	-2	0	-4	-51	-14
CCN1C(=O)C(CC(=O)Nc2ccc(OC)cc2)N(CCCN2CCN(c3ccc(F)cc3)CC2)C1=S (stereo not given)	17	-4	3	13	81*
COc1ccc(C#Cc2ccc3c(c2)c(=O)c2ccccc2n3C)cc1	-125	91*	12	10	33
O=C(COc1ccccc1)Nc1cccc(-c2nn[nH]n2)c1	-14	9	-1	-18	16
COc1ccccc1-c1cc(C(=O)N/N=C/c2sccc2C)c2ccccc2n1	39	10	-4	-17	-17
Cc1ccc(C(=O)n2c3ccccc3c3ccccc32)cc1	8	67*	5	-20	68
Cc1nn(-c2ccccc2)c(Cl)c1/C=C1\SC(=S)N(CCCCCC(=O)O)C1=O	-18	80*	-5	-17	17
CC(C)C(=O)NC(c1cccs1)c1cc([N+](=O)[O-])c2cccnc2c1O (stereo not given)	53	77*	-2	-17	104*
Cn1c(=N)n(CC(=O)O)c2ccccc21	-9	-2	2	-33	-10
COc1ccccc1N=c1oc2cc(O)ccc2cc1C(=O)NCC1CCCO1 (stereo not given)	15	4	4	-52	7
Cc1cc(C)cc(C(=O)NC(=S)Nc2ccc(-c3cc4ccccc4oc3=O)cc2)c1	97*	25	6	9	11
CCOC(=O)C1CCN(C(=O)c2ccc3c(=O)n4nc(Nc5cc(C)ccc5C)sc4nc3c2)CC1	7	50*	3	5	9
Cc1cc(NC(=O)Nc2ccccc2[N+](=O)[O-])n(C)n1	9	-3	-3	-13	-3
Cc1nn(-c2ccccc2)c2sc(C(=O)N3CCc4ccccc4C3)cc12	6	55*	2	14	.
COc1ccc(N/C=C2\CCc3ccccc3C2=O)cc1	94*	20	1	-30	3
C=C(C)Cn1c(SCC(=O)N/N=C/c2c(O)ccc3ccccc23)nc2ccccc2c1=O	-7	5	-2	-19	103*
CC(C)n1cnc2c(NCc3ccc(S(N)(=O)=O)cc3)nc(NCc3ccc(S(N)(=O)=O)cc3)nc21	-10	3	.	.	15
CCc1ccc(NC(=O)C(=O)NCCOc2ccccc2Cl)cc1	-14	-2	0	-8	1
